# Sampled rows, rich in hits. Any-hit rate of the full collection: about 2.9%.
# Peg3 prom inh-1: Peg3 promoter-driven luciferase inhibitors, primary screen, cell-based, HeLa, luciferase luminescence | AID 588405, 2011 | HeLa PEG-Prom luciferase reporter, overnight | 360,000 compounds, 1.7% hits | inhibition, % at 20 µM;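 active = inhibition of at least 50% at 20 µM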
# KKLEB cytotox: cytotoxicity in KKLEB CF airway cells, primary screen, cytotoxicity control for CF NF-kB inhibitor project, cell-based, uHTS, fluorescence assay plates. KKLEB CF airway cells viability, ATPlite luminescence, overnight; stronger effect = lower value; cells stimulated with P. aeruginosa culture filtrate. activity change (cytotoxicity), % at 5 µM. 360,000 compounds, 0.36% hits. AID 602141, 2011;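 active = corrected activity change at or below -50% at 5 µM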
# EBV LMP1 NFkB: EBV LMP1-driven NF-kappaB luciferase reporter inhibitors, primary screen, cell-based, luminescence, single point; LMP1-induced NF-kappaB luciferase reporter cells; 350,000 compounds, 0.69% hits; inhibition, % at 12.5 µM; AID 504558, 2011; in the data active = inhibition above about 41%; inconclusive = no clear call, values can overlap the other calls;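 note: 0% = neutral control wells and 100% = reference inhibitor control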
# HIF-2a block: HIF-2a reporter inhibitors, primary screen, luminescence, 786-0 RCC cells | 786-0 RCC cells HIF-2a reporter, luciferase luminescence, overnight | 360,000 compounds, 0.72% hits | inhibition, % at 18.8 µM;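 active = inhibition of the luminescence signal of 40% or more relative to plate controls, in a single-dose primary screen at 18.75 µM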
# Shn3 3UTR inh: reduction of Shn3 3'UTR firefly luciferase signal, primary screen, Schnurri-3 inhibitor project, cell-based, Clone20 osteoblasts, set 2; Clone20 osteoblast Shn3 3'UTR firefly luciferase, 24 h; inhibition, % at 12.5 µM; 360,000 compounds, 0.52% hits;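 active = mean inhibition of at least 75% with every replicate also reaching 75%; inconclusive = mean inhibition at least 75% but some replicate below; inactive = mean inhibition below 75%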;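 note: 0% = median of neutral control wells and 100% = pilot-screen positive control compound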
# CF NFkB block: inhibitors of PAF-induced NF-kB signaling, primary screen, cell-based, GFP fluorescence, uHTS | inhibition, % at 5 µM | AID 588850, 2011 | KKLEB NF-kB-GFP reporter, GFP fluorescence overnight | 360,000 compounds, 0.86% hits;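 active = at least 50% inhibition at 5 µM, scaled per plate between neutral and stimulator controls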;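 note: PAF is a Pseudomonas aeruginosa culture filtrate used as stimulus; plate controls were PAF-stimulated DMSO wells for no effect and unstimulated DMSO wells for full effect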
# Peg3 prom inh-2: Peg3 promoter reporter inhibitors, retest, confirmation, cell-based, HeLa, luciferase reporter, single concentration. 1,300 compounds, 84% hits. shares compounds with Peg3 prom inh-1. HeLa PEG-Prom luciferase reporter, luminescence, overnight. inhibition, % at 20 µM. AID 602417, 2012;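 active = at 20 µM dose, 40% or more inhibition averaged across four replicates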
# * hit, by the source's call; ? = inconclusive; nt = no result given.
SMILES,Peg3 prom inh-1,KKLEB cytotox,EBV LMP1 NFkB,HIF-2a block,Shn3 3UTR inh,CF NFkB block,others
COc1ccc(S(=O)(=O)N(C)C[C@@H]2Oc3c(NS(=O)(=O)c4cn(C)cn4)cccc3C(=O)N([C@@H](C)CO)C[C@@H]2C)cc1,-15.6,-6.2,0.6,5.9,12.0,-2.6,
Cc1cc(Br)ccc1NC(=O)CN1C(=O)C2C3CC(c4ccccc4)C(C3)C2C1=O (stereo unspecified),55.6*,-6.9,-4.0,-21.8,11.3,-18.8,Peg3 prom inh-2=62.5*
COc1ccccc1C(=O)NCCC(=O)Nc1nc2ccccc2[nH]1,-29.7,-3.5,6.0,-17.3,-38.5,27.9,
Cc1ccc(-c2nnc(-c3ccc(NC(=O)Cc4cccs4)cc3)o2)cc1,55.5*,-77.2*,-58.3,-19.9,-0.9,71.1*,Peg3 prom inh-2=16.8
COC(=O)C[C@H]1C=C[C@H](NC(=O)C2CCOCC2)[C@@H](CO)O1,nt,nt,nt,-9.7,nt,nt,
O=C(N/N=C/c1c(O)ccc2ccccc12)c1cccnc1,51.8*,0.4,50.8*,-10.0,85.0,3.9,
NC(=O)SCC(=O)Nc1ccc(Cl)c(Cl)c1,66.3*,16.1,-15.0,12.9,-8.3,-16.6,Peg3 prom inh-2=-8.9
Cc1ccc(C)c2c1CCC(=Cc1ccccc1[N+](=O)[O-])C2=O,-18.2,-16.5,2.9,-25.8,14.6,24.7,
CN(C)CCCn1c(=S)[nH]c2ccccc2c1=O,-3.3,12.1,-0.4,17.1,-9.1,-8.8,
Nc1c(C(=O)Nc2cccc(C(=O)O)c2)sc2nc3c(cc12)CCCC3,69.1*,-16.9,57.2*,76.8*,32.2,13.2,Peg3 prom inh-2=54.9*
CCOc1cc(CNCCCN2CCOCC2)ccc1OCC(=O)Nc1cccc2ccccc12,50.2*,-18.0,-9.4,3.3,19.3,24.0,Peg3 prom inh-2=64.4*
Cc1ccc2occ(/C=N/NC(N)=S)c(=O)c2c1,-52.4,13.4,-10.4,-30.3,-21.4,-33.1,
Cc1ccc(C)c(N2N=C(C(=O)OCc3nnc(-c4cccs4)o3)CCC2=O)c1,-9.8,11.9,-1.6,-4.5,-26.2,-25.4,
COc1cccc2c1C(=N)c1c(O)c3c(c(O)c1C2=O)CC(O)(C(C)=O)CC3OC1CC(N)C(O)C(C)O1 (stereo unspecified),98.3*,-6.2,52.9*,21.1,91.6*,-271.8,Peg3 prom inh-2=96.1*
O=C1[C@@H]2Cc3c([nH]c4ccccc34)C(c3ccccc3)N2C(=O)CN1C1CCN(Cc2ccccc2)CC1 (stereo partly specified),42.1,-14.0,nt,31.3,6.3,8.4,
Cc1ccccc1NC(=O)CSc1nc2ncc(Cl)cc2[nH]1,21.3,-7.1,-1.9,-15.2,-5.6,18.4,
N=C(N)c1ccc(O)cc1,1.9,-1.8,5.9,15.3,-6.9,-6.5,
CC1CN(C(=O)c2cccn(Cc3c(Cl)cccc3Cl)c2=O)CC(C)O1 (stereo unspecified),0.1,-10.9,7.6,8.7,12.0,15.6,
CC(=O)NC(c1ccc(Cl)cc1)c1ccc2cccnc2c1O (stereo unspecified),60.2*,-32.5,62.9*,16.7,87.3*,6.1,Peg3 prom inh-2=70.3*
COc1cc2c(c(OC)c1OC)-c1ccc(NC(=O)c3ccc(F)cc3)c(=O)cc1[C@@H](NC(C)=O)CC2,36.4,-5.9,4.5,27.0,13.5,16.3,
CC1(C(=O)NS(=O)(=O)c2cccc(C#N)c2)CCN1C(=O)Cc1ccc(Cl)cc1Cl (stereo unspecified),6.1,-9.3,nt,9.0,-22.6,9.1,
CN(C)C=NC(=O)c1[nH]c2ccc(Cl)cc2c1-c1ccccc1,71.9*,2.5,-4.1,25.2,-41.0,21.6,Peg3 prom inh-2=80.8*
CC(C)CC(N)c1csc(NC(=O)Nc2ccccc2C(C)C)n1 (stereo unspecified),71.8*,-7.5,nt,9.2,7.8,9.2,Peg3 prom inh-2=84.1*
COc1ccc(OC)c(NC(=O)c2cc3c(Cl)nc4ccccc4c3s2)c1,64.5*,-26.4,13.3,6.3,6.0,18.2,Peg3 prom inh-2=20.1
Cc1cc(C)cc(NS(=O)(=O)c2ccc3[nH]cc(C(=O)NCc4ccco4)c(=O)c3c2)c1,55.0*,-0.2,9.6,24.4,42.8,-9.6,Peg3 prom inh-2=71.3*
SMILES,Peg3 prom inh-1,KKLEB cytotox,EBV LMP1 NFkB,HIF-2a block,Shn3 3UTR inh,CF NFkB block,others
COc1ccccc1N1CCN(CCCNC(=O)Nc2ccccc2C)CC1,10.2,3.9,-3.7,0.1,1.1,-2.2,
COc1ccc(OCC(O)CNC(=O)c2ccc(C)cc2)cc1 (stereo unspecified),-0.6,-4.0,4.9,0.5,3.4,6.3,
COc1ccc(C(=O)Nc2nc(CC(=O)NCc3c(F)cccc3F)cs2)cc1,-154.2,-11.7,-21.7,-218.8,-30.4,8.8,
O=C(Nc1ccccc1)c1nc[nH]c1C(=O)NCCCNC(=O)c1[nH]cnc1C(=O)Nc1ccccc1,62.7*,-29.2,3.2,0.7,3.0,17.1,Peg3 prom inh-2=46.3*
CCCN1C2CCCC1CC(NC(=O)c1ccc(C(C)(C)C)cc1)C2 (stereo unspecified),-9.6,-3.0,-6.6,-32.4,-36.0,-3.7,
Cc1cc(-n2c(C)cc(C(=O)COc3ccccc3[N+](=O)[O-])c2C)no1,-149.6,10.5,-8.9,-178.7,-26.6,-9.0,
COc1ccc(-c2cc(C(=O)N3CCN(c4ccccc4F)CC3)c3ccccc3n2)c(OC)c1,50.9*,13.1,10.6,21.9,15.9,-9.2,Peg3 prom inh-2=51.7*
COc1ccc(C(C)(O)c2nc(-c3ccc(OC)nc3)cs2)cc1 (stereo unspecified),-5.3,-2.1,nt,4.1,1.8,15.3,
CCOC(=O)N1CCN(S(=O)(=O)c2ccc(C(=O)Nc3nc4ccc(F)cc4s3)cc2)CC1,54.5*,-38.4,-5.5,-1.0,83.9,39.1,Peg3 prom inh-2=-6.5
CC(C)C(=O)NC(=S)Nc1ccccc1N1CCN(C(=O)c2ccccc2)CC1,58.0*,-23.4,3.6,14.9,-1.0,8.4,Peg3 prom inh-2=40.3*
O=C(Nc1nc2ccccc2[nH]1)c1ccc([N+](=O)[O-])cc1,-221.0,-28.6,-0.5,-294.1,-42.9,-7.9,
CCC(=O)c1ccc(OCC(O)CN(C)C2CCCCC2)cc1 (stereo unspecified),-11.3,1.7,-0.9,13.4,-19.0,2.6,
CCCC(=O)C1=C(O)C(C(=O)OC)C(C)(C)CC1=Nc1ccncc1 (stereo unspecified),1.1,1.2,77.1*,0.5,2.4,-5.8,
O=C(/C=C/c1ccccc1)NC(NC(=S)Nc1cccc(Cl)c1)C(Cl)(Cl)Cl (stereo unspecified),79.4*,-4.4,55.8*,32.4,64.9,7.3,Peg3 prom inh-2=66.8*
COc1ccc2c(C#CCCO)c(-c3ccc(S(C)(=O)=O)cc3)sc2c1,50.2*,-19.4,-59.9,9.9,-8.8,7.0,Peg3 prom inh-2=42.2*
Cc1cc(C)n(CC(=O)NNC(=O)CC(C)c2ccccc2)n1 (stereo unspecified),6.7,-7.5,-1.8,5.9,-11.6,10.4,

# Bioassay records from PubChem.
